# Screening results: PubChem, The Scripps Research Institute Molecular Screening Center
# GPR151 activ = human GPR151 activation; Q8TDV0; PathHunter beta-arrestin GPR151 cells, luminescence; activation, % at 11.2 µM; actives 1% (n = 650,000); in the data active = activation above about 4.9%
# TEAD-YAP block = TEAD-YAP interaction inhibition; actives 1.4% (n = 640,000); HEK-TIYL cells, TEAD-Gal4/YAP UAS-luciferase luminescence; inhibition, % at 9.12 µM; in the data active = inhibition above about 32%
# MITF primary = human MITF inhibition, primary screen | inhibition, % at 2.6 µM | O75030 | actives 0.91% (n = 650,000) | AlphaScreen MITF homodimerization, bead proximity signal; in the data active = inhibition above about 50%
# Target sequence (O75030 whole entry, looked up): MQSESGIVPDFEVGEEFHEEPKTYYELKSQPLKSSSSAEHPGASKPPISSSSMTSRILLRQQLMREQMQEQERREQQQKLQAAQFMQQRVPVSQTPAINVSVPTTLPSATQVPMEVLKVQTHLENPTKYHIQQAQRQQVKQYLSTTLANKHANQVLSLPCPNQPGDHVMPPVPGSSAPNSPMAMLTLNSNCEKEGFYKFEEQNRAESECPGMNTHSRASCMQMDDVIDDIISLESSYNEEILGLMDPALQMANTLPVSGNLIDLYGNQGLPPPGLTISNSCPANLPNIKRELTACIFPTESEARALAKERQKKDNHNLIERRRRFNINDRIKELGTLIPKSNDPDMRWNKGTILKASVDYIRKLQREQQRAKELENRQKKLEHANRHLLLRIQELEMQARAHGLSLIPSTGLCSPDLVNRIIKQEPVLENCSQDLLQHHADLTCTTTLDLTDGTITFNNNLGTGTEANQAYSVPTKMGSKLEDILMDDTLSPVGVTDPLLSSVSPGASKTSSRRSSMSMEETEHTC
# FBW7 act = activators of human E3 ligase FBW7; AID 1259310; Q969H0; normalized activity (activation), % at 26.1 µM; actives 0.13% (n = 650,000); AlphaScreen FBW7–phospho-cyclin E peptide binding, activator screen; in the data active = normalized activity above about 1.9%;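 also: purified mutant Fbw7 with reduced substrate affinity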
# GPR151 conf act = confirmation of human GPR151 activators | shares compounds with GPR151 activ | GPR151 PathHunter beta-arrestin cells, luminescence, 90 min; % of EA-reagent control over plate median | 6,700 tested, under 10 active | activation, % at 11.2 µM | AID 1508609;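 active = mean percent activation across replicates above the confirmation screen cutoff of 4.91%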
# GPR119 counter = activates human GPR119 in a GPR151 counter-screen; activation, % at 11.2 µM; actives 0.3% (n = 6,700); GPR119 PathHunter beta-arrestin cells, luminescence, 90 min; 0 = compound-well median, 100 = enzyme-acceptor control; shares compounds with GPR151 activ; AID 1508611;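 active = mean percent activation in the counterscreen above 29.09%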;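 also: counterscreen on off-target GPR119 to flag nonselective hits from the GPR151 activator screen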
# A number is an active result; 0 = inactive; - = no result given; ! = not active in a repeat. Most compounds without a hit are left out; they make up all but 3.4% or so of the library.
SMILES,GPR151 activ,TEAD-YAP block,MITF primary,FBW7 act,GPR151 conf act,GPR119 counter
COc1ccc(/C=N\Nc2nnc3c(n2)[nH]c2c(C)cccc23)cc1OC,9.7,0,0,0,0,0
CCOC(=O)c1ccc(NC(=O)/C=C/c2ccco2)cc1,0,0,0,0,-,-
COc1ccc(C(=O)Oc2ccc(NC(=O)Cc3nn(C)c(=O)c4ccccc34)cc2)cc1,0,0,0,0,-,-
C=CCn1nnnc1SCC(=O)Nc1ccc(C(=O)OC)cc1,0,0,0,0,-,-
CCOC(=O)c1c(NC(=O)c2cccc(S(=O)(=O)N3CCCCC3)c2)sc2c1CCC2,0,0,0,0,-,-
CCN(CC)C(=S)SCCC(=O)NC(=O)Nc1ccc(F)cc1,24,0,0,0,0,0
CNC(=O)c1cc2cc(Br)ccc2oc1=O,0,0,0,0,-,-
CC(=O)OCC1=C(C(=O)O)N2C(=O)[C@@H](NC(=O)Cc3cccs3)[C@H]2SC1,19!,0,0,0,0,0
CCCNc1nc(-c2ccc(N3CCOCC3)nc2)nc2c1ncn2Cc1ccc(C(F)(F)F)cc1,0,0,0,0,-,-
NS(=O)(=O)c1ccc(NC(=S)NCc2ccc3c(c2)OCO3)cc1,9.1,0,0,0,0,0
CC1(C)OC(=O)N(c2cccnc2)C1(C)O (stereo unspecified),0,0,0,0,-,-
CC(C)Oc1ccc(Cl)cc1[N+](=O)[O-],0,0,0,0,-,-
CCOC(=O)c1cccc(NC(=O)C(CCSC)NC(=O)C2CCC(C)CC2)c1 (stereo unspecified),0,0,0,0,-,-
CCOC(=O)c1cc(-c2ccccc2)oc1CN1CCOCC1,8.9,0,0,0,0,0
CNC(=O)C1Cc2ccccc2CN1S(=O)(=O)c1ccc(OC)c(OC)c1 (stereo unspecified),0,0,0,0,-,-
Cc1cc(N2CCCCC2)nc2ccc(NC(=O)c3cccc([N+](=O)[O-])c3)cc12,16.9,0,0,0,0,0
COc1cccc(C2CC(c3ccc(Cl)cc3)=NN2S(C)(=O)=O)c1OC (stereo unspecified),0,0,0,0,-,-
CC(C)CNC(=O)Cn1nnc2ccccc2c1=O,7.7,0,0,0,0,0
C=C(C)CN(CC)Cc1nc(-c2ccccn2)no1,14,0,0,0,0,0
COC(=O)C1CCN(C(=O)C2CCCN(C3CCN(Cc4ccccc4)CC3)C2)CC1 (stereo unspecified),0,0,0,0,-,-
Clc1ccc(N2CCN(Cc3ccco3)CC2)cc1,5.0,0,0,0,0,0
O=C1CSC(=O)N1C1CCCCC1NC(=O)C1(c2cccs2)CCCC1 (stereo unspecified),5.5,0,0,0,0,0
COc1ccc2c(c1)CC(C(=O)Nc1ccc(-c3cn[nH]c3)cc1OCC(=O)O)CO2 (stereo unspecified),0,0,0,0,-,-
CCOc1cc(/C=N/NC(N)=S)ccc1OC(=O)c1cccc([N+](=O)[O-])c1,0,0,0,0,-,-
COc1ccc(Cl)cc1NC(=O)Nc1cccc([N+](=O)[O-])c1C,8.3,0,0,0,0,0
SMILES,GPR151 activ,TEAD-YAP block,MITF primary,FBW7 act,GPR151 conf act,GPR119 counter
Brc1ccccc1-c1nnc2sc(-c3ccc4c(c3)OCCO4)nn12,5.7,0,0,0,0,0
CCOc1ccc(C2NC(=S)NC3=C2C(=O)CCC3)cc1 (stereo unspecified),5.8,0,0,0,0,0
c1ccc(SCc2nnc3n2CCCCC3)cc1,5.0,0,0,0,0,0
CC(O)CCc1nc2ccc([N+](=O)[O-])cc2[nH]1 (stereo unspecified),5.1,0,0,0,0,0
Cc1nc2sccn2c(=O)c1S(=O)(=O)N1CCC(Cc2ccccc2)CC1,6.2,0,0,0,0,0
CCc1ccc(NC(=O)c2cccc([N+](=O)[O-])c2)cc1,0,0,0,0,-,-
COc1cc(-c2cn3c(NC(=O)c4ccco4)c(C)nc3cn2)cc(OC)c1OC,0,0,0,0,-,-
COc1ccc(-c2nc(NCCN(C(C)C)C(C)C)nc(OC)n2)cn1,6.1,0,0,0,0,0
